For assay [1], the target named is Cytochrome P450 2D6 (Homo sapiens) (UniProt P10635). The experiment in a line: Cytochrome P450 family 2 subfamily D member 6 (CYP2D6) small molecule antagonists: luciferase biochemical (cell-free) qHTS assay (AID 1645840; active = well fitted curve in the direction sought with a large enough effect in the repeat runs; an effect the other way counts as inactive or inconclusive; note: nearly all actives have a fitted effect of over 55% in size; note: potency is the fitted concentration of half-maximal effect; for activity change, negative = inhibition: % is set by controls: 0 for no effect and ±100 for the full control effect). Put shortly: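 P450-Glo CYP2D6 system: proluciferin substrate converted by enzyme to luciferin, read by luminescence proportional to activity. Enzyme-substrate mix with compound 10 min at room temperature, then NADPH regeneration 1 h before detection reagent.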
Cytochrome P450 2D6 (Homo sapiens), sequence (P10635 whole entry, looked up): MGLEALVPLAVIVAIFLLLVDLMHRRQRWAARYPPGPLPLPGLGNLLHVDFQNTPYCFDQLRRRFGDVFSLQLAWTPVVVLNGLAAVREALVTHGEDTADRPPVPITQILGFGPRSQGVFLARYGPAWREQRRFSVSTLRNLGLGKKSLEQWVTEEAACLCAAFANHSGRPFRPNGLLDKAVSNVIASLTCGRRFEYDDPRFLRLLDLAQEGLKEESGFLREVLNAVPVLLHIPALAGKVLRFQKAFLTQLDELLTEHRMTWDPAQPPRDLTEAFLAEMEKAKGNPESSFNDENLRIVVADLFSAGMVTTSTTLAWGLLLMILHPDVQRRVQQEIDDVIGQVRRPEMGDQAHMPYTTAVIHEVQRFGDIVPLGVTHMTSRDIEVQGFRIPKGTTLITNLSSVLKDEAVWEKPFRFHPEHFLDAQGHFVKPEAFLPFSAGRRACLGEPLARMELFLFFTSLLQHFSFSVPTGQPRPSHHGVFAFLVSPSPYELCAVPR
(In qHTS, concentration-response curves come from the screen itself.)

The target of assay [2] is Cytochrome P450 2C9 (Homo sapiens) (UniProt P11712). The experiment in a line: Cytochrome P450 family 2 subfamily C member 9 (CYP2C9) small molecule antagonists: luciferase biochemical (cell-free) qHTS assay (AID 1645842; active = well fitted curve in the direction sought with a large enough effect in the repeat runs; an effect the other way counts as inactive or inconclusive; note: nearly all actives have a fitted effect of over 55% in size; note: potency is the fitted concentration of half-maximal effect; for activity change, negative = inhibition: % is set by controls: 0 for no effect and ±100 for the full control effect). Put shortly: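 P450-Glo CYP2C9 system: proluciferin substrate with enzyme in mix containing 0.4% BSA, 10 min at room temperature, then NADPH regeneration solution added and incubated 1 h at 37C. Detection reagent stopped reaction; luminescence read after 20 min as RLU.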
Cytochrome P450 2C9 (Homo sapiens), sequence (P11712 whole entry, looked up): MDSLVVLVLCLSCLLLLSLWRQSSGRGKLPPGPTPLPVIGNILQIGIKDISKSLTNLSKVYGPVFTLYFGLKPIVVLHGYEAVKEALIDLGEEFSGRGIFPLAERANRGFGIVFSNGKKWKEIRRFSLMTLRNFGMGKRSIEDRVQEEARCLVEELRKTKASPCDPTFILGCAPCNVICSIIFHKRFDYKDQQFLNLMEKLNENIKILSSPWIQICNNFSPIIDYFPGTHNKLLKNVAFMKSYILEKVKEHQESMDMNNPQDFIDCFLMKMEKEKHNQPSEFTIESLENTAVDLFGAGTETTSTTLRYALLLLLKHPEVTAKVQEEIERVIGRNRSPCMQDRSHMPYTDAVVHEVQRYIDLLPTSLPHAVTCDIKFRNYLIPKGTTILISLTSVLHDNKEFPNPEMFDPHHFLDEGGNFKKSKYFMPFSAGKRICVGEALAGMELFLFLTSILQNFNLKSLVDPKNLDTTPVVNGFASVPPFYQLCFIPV

A short description of assay [3]: Primary qHTS for inhibitors of nuclear receptor binding SET domain protein 2 (NSD2) in an isogenic RCH-ACV NSD2 p.E1099K mutant (9B) (AID 1645876). Note: nearly all actives have a fitted effect of over 70% in size. Note: potency is the fitted concentration of half-maximal effect.
Assay [4] can be described thus: Primary qHTS for inhibitors of nuclear receptor binding SET domain protein 2 (NSD2) in an RCH-ACV wild type WT cells (2C) (AID 1645877). Note: nearly all actives have a fitted effect of over 70% in size. Note: potency is the fitted concentration of half-maximal effect.
A short description of assay [5]: NCATS anti-infectives library activity on HEK293 viability as a counter-qHTS vs the C. elegans viability qHTS (AID 1745854). Note: % is set by controls: 0 for no effect and ±100 for the full control effect. Summed up: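 Cytotoxicity counter-screen to a worm viability qHTS: CellTiter-Glo luminescence read 10 min after reagent addition. Compounds (final up to 41.7 uM, a 1:5 dilution series) incubated 24 hr at 37C with 1,500 HEK293 cells per well; digitonin control.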

For assay [6], the target named is Catechol O-methyltransferase (Homo sapiens) (UniProt P21964). The experiment in a line: Confirmatory Screen for Target Class Profiling of Small Molecule Inhibitors of Methyltransferases (AID 1745852). The following applies: MTase-Glo luminescence, SAH detection, recombinant enzyme; measured here: COMT max response; stronger effect = lower value.
Catechol O-methyltransferase (Homo sapiens), sequence (P21964 whole entry, looked up): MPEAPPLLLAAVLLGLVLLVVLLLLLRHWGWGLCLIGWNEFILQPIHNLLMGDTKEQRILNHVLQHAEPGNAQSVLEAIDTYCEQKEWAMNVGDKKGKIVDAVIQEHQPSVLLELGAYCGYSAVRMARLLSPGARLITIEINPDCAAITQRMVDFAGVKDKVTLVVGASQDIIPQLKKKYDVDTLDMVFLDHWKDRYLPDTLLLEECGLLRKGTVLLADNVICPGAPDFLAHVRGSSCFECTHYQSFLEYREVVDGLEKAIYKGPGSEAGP
For assay [7], the target named is Guanidinoacetate N-methyltransferase (Homo sapiens) (UniProt Q14353). Described as above. As to conditions: MTase-Glo luminescence, SAH detection, recombinant enzyme; at 57.3 µM (top of the series).
For assay [8], the target named is Nicotinamide N-methyltransferase (Homo sapiens) (UniProt P40261). Described as above. As to conditions: MTase-Glo luminescence, SAH detection, recombinant enzyme; measured here: NNMT max response; stronger effect = lower value.
Nicotinamide N-methyltransferase (Homo sapiens), sequence (P40261 whole entry, looked up): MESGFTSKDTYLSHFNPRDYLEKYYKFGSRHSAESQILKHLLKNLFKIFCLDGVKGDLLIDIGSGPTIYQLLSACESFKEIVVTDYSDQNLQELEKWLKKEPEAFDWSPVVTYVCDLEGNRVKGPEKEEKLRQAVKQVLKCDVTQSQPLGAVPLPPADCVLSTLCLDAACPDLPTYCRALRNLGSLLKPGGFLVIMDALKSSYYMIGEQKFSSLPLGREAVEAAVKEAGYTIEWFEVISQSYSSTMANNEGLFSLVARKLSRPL
Assay [9] concerns the target Phenylethanolamine N-methyltransferase (Homo sapiens) (UniProt P11086). The assay is described as above. The following applies: MTase-Glo luminescence, SAH detection, recombinant enzyme; measured here: PNMT max response; stronger effect = lower value.
Assay [10] deals with N-terminal Xaa-Pro-Lys N-methyltransferase 1 (Homo sapiens) (UniProt Q9BV86). In words: Confirmatory qHTS for Inhibitors of N-terminal methyltransferase 1 (NTMT1): MTaseGlo Assay (AID 1645874).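 Note: luminescence from SAH made as NTMT1 methylates SPKRIA peptide using SAM; 0% = DMSO control and -100% = no-enzyme control; nearly all actives have a fitted effect of over 65% in size.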 Put shortly:
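SPKRIA peptide at 1 uM was methylated by 125 nM NTMT1 using 100 uM SAM over 30 min at room temperature, following a 15 min compound preincubation. Product SAH was detected luminescently.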

In the next assay the target is Papain (Carica papaya) (UniProt P00784). The experiment in a line: Primary qHTS assay for inhibitors of the protease papain (AID 1645873).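 Note: papain turnover of Z-FR-AMC read as the AMC fluorescence gain over 10 min; % is set by controls: 0 for no effect and ±100 for the full control effect.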
Papain (Carica papaya), sequence (P00784 whole entry, looked up): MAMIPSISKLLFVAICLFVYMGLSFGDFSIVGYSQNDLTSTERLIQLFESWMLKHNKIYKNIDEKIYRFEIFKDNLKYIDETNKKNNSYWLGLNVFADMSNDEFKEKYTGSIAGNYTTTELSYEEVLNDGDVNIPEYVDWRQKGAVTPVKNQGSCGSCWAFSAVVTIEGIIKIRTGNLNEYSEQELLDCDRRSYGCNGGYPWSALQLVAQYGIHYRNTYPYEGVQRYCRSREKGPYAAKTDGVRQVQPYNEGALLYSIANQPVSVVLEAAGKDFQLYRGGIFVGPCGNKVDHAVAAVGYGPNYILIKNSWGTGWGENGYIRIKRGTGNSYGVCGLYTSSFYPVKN

“And” between values parts separate entries of the source, which are not always exact repeats. Identical values can stand only once. Records with an inconclusive call do not appear. More than one record can exist for a structure, and the calls need not agree. The source made the active and inactive calls. Unless noted, calls come from the whole dose curve; as a rule, active = well fitted curve in the direction sought with a large enough effect; inconclusive = small, poorly fitted or top-dose-only effect, or another doubt; inactive = no such curve, though single readings can be large; an effect the other way counts as inactive or inconclusive.

N-terminal Xaa-Pro-Lys N-methyltransferase 1 (Homo sapiens), sequence (Q9BV86 whole entry, looked up): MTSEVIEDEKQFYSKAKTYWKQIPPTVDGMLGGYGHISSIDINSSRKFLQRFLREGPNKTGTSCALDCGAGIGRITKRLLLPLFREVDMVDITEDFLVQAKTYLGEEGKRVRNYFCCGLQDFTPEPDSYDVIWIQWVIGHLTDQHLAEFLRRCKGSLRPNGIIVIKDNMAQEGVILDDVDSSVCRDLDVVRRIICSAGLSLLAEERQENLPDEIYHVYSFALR
Phenylethanolamine N-methyltransferase (Homo sapiens), sequence (P11086 whole entry, looked up): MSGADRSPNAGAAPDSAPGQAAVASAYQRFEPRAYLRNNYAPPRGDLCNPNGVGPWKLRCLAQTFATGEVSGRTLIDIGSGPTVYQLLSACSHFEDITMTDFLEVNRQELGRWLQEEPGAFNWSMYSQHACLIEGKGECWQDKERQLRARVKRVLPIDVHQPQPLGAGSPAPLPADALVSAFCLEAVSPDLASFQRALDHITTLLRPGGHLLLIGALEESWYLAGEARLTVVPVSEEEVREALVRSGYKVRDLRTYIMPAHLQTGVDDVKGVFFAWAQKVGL

For `CCC(C(=O)OCCN1CCOC(c2ccccc2)C1C)c1ccccc1` (configuration not stated), the Potency is 1.74 µM (active) in assay [1] and 2.19 µM (active) in [2]. The Potency result in [3] and in assay [4] was “inactive” throughout.

With `C[C@@H](O[C@H]1OCCN(Cc2n[nH]c(=O)[nH]2)[C@H]1c1ccc(F)cc1)c1cc(C(F)(F)F)cc(C(F)(F)F)c1`, the Potency was 20.4 µM (active) in assay [1] and 12.1 µM (active) in [2]. Moreover, the Potency entry in [5] is “inactive”.

Regarding `O=[N+]([O-])c1cncn1CCN1CCOCC1`, the Potency result in assay [1], in assay [2], in assay [3] and in assay [4] was “inactive” in each case.

With `Nc1c(NC/C=C\COc2cc(CN3CCCCC3)ccn2)c(=O)c1=O`, the Potency entry in assay [2], in [3] and in [4] was “inactive” throughout. Besides, the activity in assay [6] is -6.1%; in [8], -13.9%; in assay [9] it was -8.61%. Besides, the activity change, negative = inhibition in assay [7] is 2.26%.

`Cn1cc(S(C)=O)c(=O)c2ccc(F)cc21` (configuration not stated): the Potency result in assay [1], in assay [2], in [3] and in assay [4] was “inactive” each time.

As for `CNC(=O)c1c(I)c(NC(C)=O)c(I)c(C(=O)O)c1I`, the Potency entry in assay [1], in assay [2], in assay [3] and in assay [4] was “inactive” in each case.

For `CCCOc1ccc2c(c1)CC[C@@H]1[C@@H]2CC[C@]2(C)C(OC)CC[C@@H]12` (some centres not stated), the Potency in [1] was 15.5 µM (active); in [2] it was 19.5 µM (active). The Potency result in assay [3] and in [4] was “inactive” each time.

Turning to `Nc1cc(C(F)(F)F)ccc1S`, the Potency in assay [1] was 15.5 µM (active); in assay [2], 1.38 µM (active); in assay [3] it was 9.44 µM (active); in assay [4] it was 15 µM (active). Moreover, the Potency entry in assay [10] was “inactive”.

For the compound `O=[N+]([O-])c1ccc(-c2nc(-c3ccc(F)cc3)c(-c3ccncc3)[nH]2)cc1`, in the assay with Papain (Carica papaya), the outcome was “inactive”. Moreover, the Potency result in assay [3] was “inactive and 18.4 µM (active)”; in [4] it was “inactive and 23.1 µM (active)”.

Consider `O=C1Nc2ccccc2C1(c1ccc(O)cc1)c1ccc(O)cc1`, for which the Potency in assay [2] was 4.36 µM (active); in assay [3], 21.1 µM (active); in assay [4], 16.8 µM (active).

In the case of `CCCCC/C=C\C/C=C\CCCCCCCC(=O)NC(C)c1ccccc1` (configuration not stated), the Potency in [2] is 1.55 µM (active); in assay [4], 16.8 µM (active).

Regarding `COC(=O)C1=CO[C@@H](O)[C@@H]2C(CO)=CC[C@H]12`, in the assay with Papain (Carica papaya), the outcome is “inactive”.

On to `Oc1ccc(CCNCCCCCCNCCc2ccccc2)cc1O`, for which the Potency in assay [1] was 24.5 µM (active); in [4] it was 16.8 µM (active). In assay [2], the Potency result is “inactive”.

Take `CN(C)CCOC(c1ccccc1)c1ccc(Br)cc1` (configuration not stated): the Potency was 0.275 µM (active) in assay [1] and 23.7 µM (active) in assay [4].

As to `CCn1ccc(NS(=O)(=O)c2ccc(N)cc2)nc1=O`, the Potency entry in assay [1], in assay [2], in assay [3] and in assay [4] was “inactive” each time.

In the case of `CCCCOC(=O)CCCCCCCCC(=O)OCCCC`, the Potency result in assay [1], in assay [3] and in [4] was “inactive” each time. Besides, the Potency in assay [2] is 19 µM (active).

Source of the values: PubChem BioAssay (NCATS).
